PubChem BioAssay AID778 (Sanford-Burnham Center for Chemical Genomics, 2007)
The campaign covered roughly 96,000 compounds. About 20,000 (21%) were called active. The list is a sample of the results. Unmarked numbers belong to inactive results.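 Rule for the calls: active = CYP2C19 inhibition above a set limit at 5 µM in the primary screen (cut at about 50% in these data); inactive = the rest.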

Biological target: Cytochrome P450 2C19 (Homo sapiens) (UniProt P33261)
Assay: blockers of cytochrome P450 2C19 activity – biochemical, luminescence, ADME assay, primary screen (AID 778);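 note: plate controls were negative control wells for no effect and 2.5 mM tranylcypromine positive control for full effect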
Settings: CYP2C19 Supersomes, luciferin-H EGE luminescence, 30 min; at 5 µM; stronger effect = higher value

Sequence of Cytochrome P450 2C19 (Homo sapiens) (P33261 whole entry, looked up): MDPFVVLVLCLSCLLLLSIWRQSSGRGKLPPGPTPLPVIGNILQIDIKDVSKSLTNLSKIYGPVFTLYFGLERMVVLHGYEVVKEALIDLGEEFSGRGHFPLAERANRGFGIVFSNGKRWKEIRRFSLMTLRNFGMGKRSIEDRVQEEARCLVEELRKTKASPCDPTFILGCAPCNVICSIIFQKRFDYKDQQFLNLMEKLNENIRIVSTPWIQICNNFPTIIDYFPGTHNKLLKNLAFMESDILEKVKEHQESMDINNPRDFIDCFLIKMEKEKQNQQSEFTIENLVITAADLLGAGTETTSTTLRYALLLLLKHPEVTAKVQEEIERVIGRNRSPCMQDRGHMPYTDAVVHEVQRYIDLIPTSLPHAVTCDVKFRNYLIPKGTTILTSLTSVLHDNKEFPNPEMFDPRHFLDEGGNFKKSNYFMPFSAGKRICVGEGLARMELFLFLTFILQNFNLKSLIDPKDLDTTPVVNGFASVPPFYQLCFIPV

SMILES	inhibition
COc1ccccc1N1CCN(CCCCOc2ccc(F)cc2)CC1	13.1%
CCCCn1c(SCc2ncc(-c3ccccc3)o2)nc2cc(S(N)(=O)=O)ccc21	25%
Cc1cc(C)c2nc(N3CCCC3)c(C#N)cc2c1	-2.3%
CC(C)NC(=O)CSc1nnc(COc2ccccc2Cl)o1	60.8% (active)
Cc1oc(-c2ccccc2Cl)[n+]([O-])c1C	8.4%
Cc1noc(C)c1S(=O)(=O)N1CCCC(C(=O)Nc2nccs2)C1 (stereo not drawn)	78.8% (active)
O=C(NCCCN1CCCCC1)c1ccc2c(c1)NC(=O)C(N1CCOCC1)S2 (stereo not drawn)	-20.4%
CC1=CC(C)(C)Nc2ccc(OC(=O)CN3C(=O)C4CCCCC4C3=O)cc21 (stereo not drawn)	16%
N#Cc1c(NC(=O)CCCN2C(=O)c3ccccc3C2=O)oc(-c2ccccc2)c1-c1ccccc1	24.8%
CCCN1C(=O)C(NS(=O)(=O)c2ccc(N)cc2)(C(F)(F)F)C(C(=O)OC)=C1C (stereo not drawn)	6.9%
CCOc1cccc(SCc2noc(C(=O)NC(C)C)c2C(=O)O)c1	8.8%
O=C(CSc1ccc(/C=N/NC(=O)c2cccc(F)c2)o1)Nc1ccccc1	17.1%
CCC(=O)Nc1ccc2c(c1)nc(CCN1CCN(C)CC1)n2C	3.6%
O=C(Nc1ccc(Br)c2cccnc12)c1ccc(Cn2cc([N+](=O)[O-])cn2)o1	20.2%
CCOc1ccc(NC(=O)Nc2cc(C)on2)cc1	22.7%
COc1ccc(Cc2nnc(SC)[nH]c2=O)cc1	-4.5%
COc1ccc(C2SCCN2S(=O)(=O)c2ccccc2)cc1OC (stereo not drawn)	48.2%
O=c1c(F)cn(C2CCCO2)c(=O)n1Cc1ccccc1Cl (stereo not drawn)	36.8%
Cc1ccccc1CSCC(=O)NC(=O)NC(C)(C)C	56% (active)
O=c1cc(Cn2nnc(-c3ccc(Cl)cc3)n2)nc2sccn12	65.5% (active)
Cc1nc2nc[nH]n2c(=O)c1NC(=O)c1cccc(OCC(C)C)c1	-12.5%

SMILES	inhibition
CCOC(=O)C1CCN(C(=O)C2CCN(S(=O)(=O)N3CCCC3)CC2)CC1	10.9%
CC(C)(C)NC(=O)Cn1nnc(-c2ccccc2Cl)n1	45%
COc1ccc(C2C(C(C)=O)=C(O)C(=O)N2c2nccs2)cc1 (stereo not drawn)	-17%
CC(C)CCNC(=O)C(C)N(C(=O)Cn1nnc(-c2ccc(F)cc2)n1)C1CCCC1 (stereo not drawn)	78.7% (active)
Cc1cc(-n2nc(C)cc2C)n2nc(C)c(-c3ccccc3)c2n1	21.4%
Cc1ccc(NC(=O)N2CCC(c3nc4c(nnn4Cc4c(F)cccc4Cl)c(=O)[nH]3)CC2)cc1	95.1% (active)
O=C(CC(Cc1ccccc1)C(=O)O)NCCc1ccc2c(c1)OCO2 (stereo not drawn)	4%
Cc1c(CCO)c(=O)[nH]n1C(=O)c1c(F)cccc1F	10%
CC(C)C(c1nnnn1C1CCCC1)N1CCN(c2ccccc2F)CC1 (stereo not drawn)	8%
O=C(CNC(=O)c1ccc(Cl)cc1Cl)NCC(=O)Nc1ccccc1N1CCOCC1	20.6%
COc1ccc(C(C(=O)NCc2ccccc2)N(Cc2cccs2)C(=O)c2cnccn2)cc1 (stereo not drawn)	47%
CNC(=O)CSc1nnc(CCc2ccccc2)n1-c1ccccc1	-8.1%
Cc1ccc(-c2cnc(NC(=O)CCC(=O)N(C)Cc3ccccc3)n2C)cc1	1%
COC(=O)Cc1c(C)c2ccc(OCC(=O)NCc3ccc4c(c3)OCO4)cc2oc1=O	21.2%
CCCOc1ccccc1C(=O)NCCCC(=O)O	9.9%
Cc1ccc(NC(=O)CSc2nnc(-c3cnccn3)n2Cc2ccco2)cc1C	5.5%
O=C(Nc1cccnc1)c1ccc2c(c1)OCO2	35.6%
COc1ccccc1-c1nnc(SCC(=O)N2CC(C)CC(C)C2)o1 (stereo not drawn)	49.2%
OC(COc1cccc2ccccc12)CN1CCN(c2ccccn2)CC1 (stereo not drawn)	88.8% (active)
COc1ccc(NC(=O)Nc2ccc3nc(C)c(C)nc3c2)cc1	3.2%
COc1ccc(OC(C)C(=O)Nc2cccnc2)cc1 (stereo not drawn)	7.1%

SMILES	inhibition
CCCOc1ccc(CN(CCO)CCO)cc1C(=O)OC	0.9%
CC1=C(C)CC(C(=O)NNC(=O)c2ccccc2O)C(C(=O)O)C1 (stereo not drawn)	-7.2%
CC(=O)N1CCN(C(=O)Nc2cccc(C(F)(F)F)c2)CC1	8.1%
ONC(=Nc1ccc(Cl)cc1)c1ccccc1Cl	84.3% (active)
CCCCCCNCCn1cnc2c(N)ncnc21	-9.3%
C#CCN1CC(C)/C(=N/O)CC1C (stereo not drawn)	-17%
COCCCn1c(Cc2csc(Nc3cccc(Cl)c3)n2)nnc1SCC(=O)OC1CCCCC1	27.4%
Cc1ccc(C)n1-c1ccncc1	56.5% (active)
CCOC(=O)c1csc(NC(=O)c2ccc(S(=O)(=O)N3CCCC3)cc2)n1	-7%
COc1ccc(N2CC(C)Cn3c2nc2c3c(=O)n(Cc3ccccc3F)c(=O)n2C)c(OC)c1 (stereo not drawn)	-10.2%
Cc1ccsc1C(C(=O)NC1CCCCC1)N(C(=O)Cc1cccs1)C1CC1 (stereo not drawn)	-2.9%
COc1ccccc1-c1cc(C(=O)N2CCCCC2)no1	52.8% (active)
CCN(c1ccc2c(c1)OCO2)S(=O)(=O)c1cc(Br)cc2c1N(C(=O)C1CC1)CC2	51.5% (active)
O=C(CN1CCCCCC1)Nc1ccc(Br)cc1Br	42.6%
COC(=O)c1ccc2c(=O)n(CC3CCCO3)c(=S)[nH]c2c1 (stereo not drawn)	-6.3%
CCOC(=O)c1cnc(-c2ccccc2)nc1Oc1ccc(C)cc1	35.2%
CCOCCOCCC(C(=O)O)P(=O)(c1ccccc1)c1ccccc1 (stereo not drawn)	-2.4%
CCC1(C)N(O)C(C)(C)C(c2ccc(OC)cc2)=[N+]1[O-] (stereo not drawn)	-7.3%
CCCC(NC(=O)c1ccccc1)c1nc2ccccc2n1Cc1ccc(C(=O)OC)o1 (stereo not drawn)	2.7%
CC1=NN(C(C)C)C(=O)C1	-6.9%
Cc1ccc(OC(=O)c2ccccc2C(=O)OCC(F)(F)C(F)F)cc1	88.6% (active)
